# Unmarked numbers belong to inactive results. Entries that show only a call come without a potency. For some assays here: Potency and affinity values are given separately. Active and inactive are the calls of the source. Unless noted, how the calls were made is not given here.
# What was measured:
# [1] = antimalarial activity against Dd2 strain (AID 2302;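 active means growth inhibition above 50% at the single 2 µM test dose, taken to imply half-maximal potency below 2 µM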); details: P. falciparum Dd2 in RBCs, LDH growth readout, 72 h; at 2 µM; hits give high values
# [2] = HepG2 cytotoxicity, primary screen, cytotoxicity control for P. falciparum antimalarial project, cell-based, ATP luminescence (AID 2303;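 active means inhibition above 50%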); details: HepG2 viability, 24-48 h, at 10 µM, hits give high values
# [3] = biological target: L-lactate dehydrogenase (Plasmodium falciparum (isolate CDC / Honduras)) (UniProt Q27743); test: PfLDH activity inhibition – cell lysate, 3D7 strain, counter-screen for P. falciparum growth inhibition project (AID 2304); details: P. falciparum 3D7 crude extract, LDH APAD/NBT absorbance; at 2 µM; hits give high values
# [4] = inhibition of 3D7 malaria parasite growth – strain 3D7 (AID 2306); details: P. falciparum 3D7 erythrocytic growth, LDH absorbance, 72 h; at 2 µM; hits give high values
# [5] = biological target: Calcium-dependent protein kinase 1 (Plasmodium falciparum (isolate 3D7)) (UniProt P62344); test: PfCDPK1 kinase inhibitors, biochemical, TCAMS library (AID 1159585; cut-off not given, nearly all actives have IC50 up to about 0.98 µM;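 further: inhibitors leave more ATP so luminescence rises with inhibition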); details: recombinant PfCDPK1, Kinase-Glo ATP depletion luminescence
# [6] = biological target: Plasmodium falciparum protein kinase 6 (PK6, PF3D7_1337100) (UniProt Q8IDW1); test: PfPK6 kinase inhibitors, biochemical, TCAMS library (AID 1159586); details: recombinant PfPK6, Kinase-Glo ATP depletion luminescence
# [7] = biological target: Protein kinase 7 (PK7), Plasmodium falciparum 3D7 (PF3D7_0213400) (UniProt Q7YTF7); test: inhibition of Plasmodium PK7 catalytic activity – biochemical, TCAMS antimalarial set, Kinase-Glo luminescence (AID 1159587); details: recombinant PfPK7, Kinase-Glo ATP depletion luminescence
# [8] = biological target: Calcium-dependent protein kinase 4 (Plasmodium falciparum (isolate 3D7)) (UniProt Q8IBS5); test: PfCDPK4 kinase inhibitors, biochemical, TCAMS library (AID 1159588; cut-off not given, nearly all actives have IC50 up to about 0.91 µM); details: recombinant PfCDPK4, Kinase-Glo ATP depletion luminescence
# Calcium-dependent protein kinase 4 (Plasmodium falciparum (isolate 3D7)), sequence (Q8IBS5 whole entry, looked up): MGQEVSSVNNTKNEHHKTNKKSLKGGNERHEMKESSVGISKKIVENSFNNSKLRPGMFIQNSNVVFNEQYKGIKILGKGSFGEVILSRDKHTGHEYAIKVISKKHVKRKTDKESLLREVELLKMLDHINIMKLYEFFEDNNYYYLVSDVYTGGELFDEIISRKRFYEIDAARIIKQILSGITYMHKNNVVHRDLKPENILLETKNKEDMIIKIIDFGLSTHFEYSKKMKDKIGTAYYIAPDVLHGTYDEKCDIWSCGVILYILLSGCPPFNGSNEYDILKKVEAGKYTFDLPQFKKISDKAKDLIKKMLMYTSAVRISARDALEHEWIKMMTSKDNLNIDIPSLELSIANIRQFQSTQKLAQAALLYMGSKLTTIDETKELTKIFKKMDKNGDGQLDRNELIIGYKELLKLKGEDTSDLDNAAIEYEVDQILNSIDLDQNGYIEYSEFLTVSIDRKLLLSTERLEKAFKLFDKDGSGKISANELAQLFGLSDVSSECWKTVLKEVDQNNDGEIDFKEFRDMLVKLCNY
# Plasmodium falciparum protein kinase 6 (PK6, PF3D7_1337100), sequence (Q8IDW1 1-305): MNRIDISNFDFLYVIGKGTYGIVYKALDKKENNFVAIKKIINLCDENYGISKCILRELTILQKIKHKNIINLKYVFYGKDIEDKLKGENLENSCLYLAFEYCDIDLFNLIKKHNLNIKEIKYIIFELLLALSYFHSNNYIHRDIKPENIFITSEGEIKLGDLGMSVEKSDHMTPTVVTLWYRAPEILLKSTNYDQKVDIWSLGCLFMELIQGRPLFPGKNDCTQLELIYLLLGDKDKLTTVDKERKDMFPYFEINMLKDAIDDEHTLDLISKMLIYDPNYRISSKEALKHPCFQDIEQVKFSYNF
# Calcium-dependent protein kinase 1 (Plasmodium falciparum (isolate 3D7)), sequence (P62344 whole entry, looked up): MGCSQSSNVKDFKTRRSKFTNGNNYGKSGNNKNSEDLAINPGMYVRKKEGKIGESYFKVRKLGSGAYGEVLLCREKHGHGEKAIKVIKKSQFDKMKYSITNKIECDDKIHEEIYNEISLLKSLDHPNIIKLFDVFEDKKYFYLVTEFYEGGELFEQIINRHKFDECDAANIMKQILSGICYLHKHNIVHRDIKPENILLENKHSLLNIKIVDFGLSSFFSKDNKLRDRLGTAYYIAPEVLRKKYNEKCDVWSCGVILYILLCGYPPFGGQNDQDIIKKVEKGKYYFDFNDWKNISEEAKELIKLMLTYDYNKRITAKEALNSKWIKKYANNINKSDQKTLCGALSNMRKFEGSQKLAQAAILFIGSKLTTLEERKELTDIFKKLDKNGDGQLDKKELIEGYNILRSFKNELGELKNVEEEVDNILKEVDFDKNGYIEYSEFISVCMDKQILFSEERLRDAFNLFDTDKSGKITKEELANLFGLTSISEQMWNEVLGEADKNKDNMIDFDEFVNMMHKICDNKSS
# Protein kinase 7 (PK7), Plasmodium falciparum 3D7 (PF3D7_0213400), sequence (Q7YTF7 1-343): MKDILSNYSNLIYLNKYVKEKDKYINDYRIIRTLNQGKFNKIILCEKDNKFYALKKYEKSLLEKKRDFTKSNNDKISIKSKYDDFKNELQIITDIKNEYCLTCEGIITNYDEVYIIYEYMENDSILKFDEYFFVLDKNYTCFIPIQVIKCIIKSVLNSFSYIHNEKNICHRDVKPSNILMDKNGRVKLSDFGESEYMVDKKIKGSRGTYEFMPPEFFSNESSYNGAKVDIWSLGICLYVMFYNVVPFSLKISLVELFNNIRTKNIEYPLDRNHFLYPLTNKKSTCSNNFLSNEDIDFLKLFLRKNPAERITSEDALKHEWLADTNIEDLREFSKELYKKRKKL
# L-lactate dehydrogenase (Plasmodium falciparum (isolate CDC / Honduras)), sequence (Q27743 whole entry, looked up): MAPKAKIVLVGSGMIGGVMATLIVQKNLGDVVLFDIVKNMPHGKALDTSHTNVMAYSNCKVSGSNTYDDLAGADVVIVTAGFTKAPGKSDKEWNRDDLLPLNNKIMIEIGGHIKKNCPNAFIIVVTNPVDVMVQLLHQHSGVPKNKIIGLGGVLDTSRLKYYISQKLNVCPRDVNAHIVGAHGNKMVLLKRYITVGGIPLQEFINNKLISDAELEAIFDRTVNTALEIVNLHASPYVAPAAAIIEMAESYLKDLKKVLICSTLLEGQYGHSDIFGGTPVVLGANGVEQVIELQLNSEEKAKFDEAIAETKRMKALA
Compound,growth inhibition [1],inhibition [2],inhibition [3] [%],growth inhibition [4],outcome [5],outcome [6],outcome [7],outcome [8]
COc1cccc(CNC(=O)c2cccc(-c3ccc(CN4CCC(N5CCCC5)CC4)cc3)n2)c1,76% (active),16%,1,101% (active),inactive,inactive,inactive,inactive
NC1=NC(=O)C(=Cc2cn(-c3ccccc3)nc2-c2cccc(S(=O)(=O)N3CCCC3)c2)S1,68% (active),-4%,3,85% (active),inactive,inactive,inactive,inactive
c1ccc2c(NCCCCCCCCCNc3ccnc4ccccc34)ccnc2c1,100% (active),57% (active),-3,101% (active),inactive,inactive,inactive,inactive
CCCCNC(=O)c1[nH]c2c(NC(=O)COc3ccccc3)cccc2c1-c1cccc(NC(=O)C(N)CO)c1 (stereo not given),-3%,11%,-3,87% (active),inactive,inactive,inactive,inactive
Cn1cnc2nc(NCCc3ccccc3)nc(NCc3cccc4ccccc34)c21,98% (active),16%,-2,95% (active),inactive,inactive,inactive,inactive
O[C@@H](c1ccc2ccccc2c1)[C@@H]1CN(CCc2ccccc2)CC[C@@]1(O)c1ccccc1,96% (active),1%,1,99% (active),inactive,inactive,inactive,inactive
CCCNC(=O)C1Cc2c([nH]c3ccc(Br)cc23)C2(CCN(CCc3ccccc3)CC2)N1 (stereo not given),49%,16%,-8,99% (active),inactive,inactive,inactive,inactive
COc1ccc(Nc2nccc(N3CCC(NC(=O)Nc4cccc(C(C)=O)c4)C3)n2)cc1 (stereo not given),79% (active),29%,-11,98% (active),inactive,inactive,inactive,inactive
COc1ccc(N2CCN(CCCCNCc3ccc(NC(=O)c4cc(Cl)cc(Cl)c4)cc3)CC2)c(OC)c1,99% (active),39%,0,100% (active),inactive,inactive,inactive,inactive
CC(Cc1ccc(NC(=O)c2ccc(CNCCc3ccccc3)cc2)cc1)NCCc1cccc(Cl)c1 (stereo not given),99% (active),100% (active),0,100% (active),inactive,inactive,inactive,inactive
Cc1cccc2[nH]c(-c3ccc(-c4ccc(C(=O)NCCN5CCCC5)cc4)s3)nc12,13%,20%,3,100% (active),inactive,inactive,inactive,inactive
Cc1ccc2cc(C3NC(=O)c4ccccc4N3)c(Cl)nc2c1 (stereo not given),38%,-6%,1,91% (active),inactive,inactive,inactive,inactive
CCCOc1cc(OCCC)cc(-c2cc(=O)c3ccccc3[nH]2)c1,96% (active),33%,-2,99% (active),inactive,inactive,inactive,inactive
N#CCSc1nnc(-c2ccccc2)c2ccccc12,73% (active),5%,-1,84% (active),inactive,inactive,inactive,inactive
N#Cc1ccc(CN2CCCN(Cc3cccc(NC(=O)c4cc5ccccc5s4)c3)CC2)cc1,36%,31%,0,97% (active),inactive,inactive,inactive,inactive
Cc1cc(NCc2ccc(F)cc2)nc2cc(O)ccc12,85% (active),14%,-7,98% (active),inactive,inactive,inactive,inactive
COc1c(C2CCN(CCCCNC(=O)c3ccc(-c4ccc(NC(=O)C(F)(F)F)cc4)cc3)CC2)ccc2c1CCCC2,33%,95% (active),8,86% (active),inactive,inactive,inactive,inactive
O=C(Cc1cccc(O)c1)Nc1ccc(-c2cccc(-c3nc4ccc(C(F)(F)F)cc4[nH]3)c2)cc1,1%,14%,2,86% (active),inactive,inactive,inactive,inactive
CC(C)CNCc1ccc(-c2cccc(CN(C(=O)NCCc3ccccc3)C3CCN(Cc4ccccc4)CC3)c2)cc1,94% (active),91% (active),-1,100% (active),inactive,inactive,inactive,inactive
c1ccc(CCNc2nc(NCC(c3ccccc3)c3ccccc3)c3[nH]cnc3n2)cc1,95% (active),9%,-1,100% (active),inactive,inactive,inactive,inactive

Compound,growth inhibition [1],inhibition [2],inhibition [3] [%],growth inhibition [4],outcome [5],outcome [6],outcome [7],outcome [8]
NC(=O)c1cc2nc(NC3CCC3)nc(Nc3cccc4[nH]ncc34)c2[nH]1,62% (active),9%,4,100% (active),inactive,inactive,inactive,inactive
O=C(NCc1ccccc1)c1ncn(CCCN2CCC(N3CCCC3)CC2)c1-c1ccc(Cl)c(Cl)c1,36%,8%,3,89% (active),inactive,inactive,inactive,inactive
O=C(NCc1ccccc1F)c1ccc(N2CCC(NCc3cccc(-n4cccn4)c3)CC2)cc1,3%,9%,4,89% (active),inactive,inactive,inactive,inactive
Cc1nc2ccc(Nc3nccc(-c4c(-c5cccc(NC(=O)c6c(F)cccc6F)c5)nn5ccccc45)n3)cc2nc1C,45%,55% (active),0,91% (active),inactive,inactive,inactive,inactive
OC1CCCN(Cc2ccc(-c3cccc(-c4nc5ccc(F)cc5[nH]4)c3)cc2)C1 (stereo not given),49%,28%,-5,99% (active),inactive,inactive,inactive,inactive
Cc1cc2[nH]c(-c3ccc(C(=O)NCCCN4CCN(c5cccc(Cl)c5)CC4)cc3)nc2cc1Cl,73% (active),1%,6,98% (active),inactive,inactive,inactive,inactive
CN1CCN(c2ccc(-c3cc(-c4ccncc4)c(-c4ccc(Cl)c(O)c4)o3)cc2)CC1,98% (active),-13%,-4,101% (active),inactive,inactive,inactive,inactive
CCNS(=O)(=O)c1ccc(Oc2ccc([N+](=O)[O-])cc2)cc1,85% (active),1%,1,94% (active),inactive,inactive,inactive,inactive
Cc1cc(F)ccc1C1CCN(CCCCNC(=O)c2ccc(NC(=O)c3ccc(Cl)cc3)cc2)CC1,79% (active),19%,0,101% (active),inactive,inactive,inactive,inactive
c1csc(-c2nc(N3CCCCC3)ncc2-c2ccsc2)n1,72% (active),-5%,-3,89% (active),inactive,inactive,inactive,inactive
N#Cc1ccc(NC2(C(=O)N3CCN(c4cccc(Cl)c4)CC3)CC2)c2ccccc12,66% (active),-5%,0,94% (active),inactive,inactive,inactive,inactive
CN1CCN(c2ccnc3ccc(NC(=O)Cc4ccc(OCc5ccccc5)cc4)cc23)CC1,89% (active),6%,-1,100% (active),inactive,inactive,inactive,inactive
O=C(NCc1ccc(C(F)(F)F)cc1)c1cccc(-c2nnc(-c3cccc(-c4cncnc4)c3)o2)c1,79% (active),13%,-2,96% (active),inactive,inactive,inactive,inactive
Cc1cc(N(C)CCN(C)C)nc(Nc2ccc(Cl)cc2)n1,14%,-1%,-3,92% (active),inactive,inactive,inactive,inactive
COc1ccc(CNC2CCN(C)CC2)cc1-c1ccc(S(=O)(=O)NC2CCC2)c(C)c1,96% (active),24%,0,101% (active),inactive,inactive,inactive,inactive
CN1CCN(c2ccc(CNc3ccc4ncc(-c5ccc(OC(F)(F)F)cc5)n4n3)cc2)CC1,87% (active),13%,0,94% (active),inactive,inactive,inactive,inactive
CCCCCc1ccc(NC(=O)Nc2ccc(Cn3ncc(N4CCCNCC4)c(Cl)c3=O)cc2)cc1,23%,15%,3,87% (active),inactive,inactive,inactive,inactive
Cc1cc(N2CCC(NS(=O)(=O)c3ccc(F)cc3)CC2)nc(Nc2cccc(C#N)c2)n1,65% (active),20%,-4,97% (active),inactive,inactive,inactive,inactive
N#Cc1ccc(NC(=O)Nc2ccc3c(c2)CCN(C2CCC2)CC3)cc1,11%,6%,-8,96% (active),inactive,inactive,inactive,inactive
O=C(NCc1cccc(C(F)(F)F)c1)c1ccc(-c2nc3cc(F)c(F)cc3[nH]2)cc1,7%,-1%,4,97% (active),inactive,inactive,inactive,inactive
